From PubChem BioAssay (NCATS)
Records with an inconclusive call do not appear. Where a call stands in place of a potency, no number is given. Unmarked numbers belong to inactive results. The source made the active and inactive calls. Unless noted, the call rests on the fitted dose curve.

Columns and labels:
[1] = qHTS for Inhibitors of the Functional Ribonucleoprotein Complex (vRNP) of Lassa (LASV) Arenavirus: LASV Primary Screen - GLuc reporter signal (AID 1347082; calls by dose curve; tested in HEK293 reporter line; further: nearly all actives have a fitted effect of over 60% in size)
[2] = qHTS for Inhibitors of the Functional Ribonucleoprotein Complex (vRNP) of Lassa (LASV) Arenavirus: Viability assay - alamar blue signal for LASV Primary Screen (AID 1347083; calls by dose curve; tested in HEK293 reporter line; further: nearly all actives have a fitted effect of over 80% in size)
[3] = qHTS for Inhibitors of the Functional Ribonucleoprotein Complex (vRNP) of Lymphocytic Choriomeningitis Arenaviruses (LCMV): Viability assay - alamar blue signal for LCMV Primary Screen (AID 1347085; calls by dose curve; tested in HEK293 reporter line; further: nearly all actives have a fitted effect of over 80% in size)
[4] = molecular target: Nucleoprotein (Lymphocytic choriomeningitis virus (strain Armstrong)) (UniProt P09992); experiment: qHTS for Inhibitors of the Functional Ribonucleoprotein Complex (vRNP) of Lymphocytic Choriomeningitis Arenaviruses (LCMV): LCMV Primary Screen - GLuc reporter signal (AID 1347086); further: nearly all actives have a fitted effect of over 70% in size
Nucleoprotein (Lymphocytic choriomeningitis virus (strain Armstrong)), sequence (P09992 whole entry, looked up): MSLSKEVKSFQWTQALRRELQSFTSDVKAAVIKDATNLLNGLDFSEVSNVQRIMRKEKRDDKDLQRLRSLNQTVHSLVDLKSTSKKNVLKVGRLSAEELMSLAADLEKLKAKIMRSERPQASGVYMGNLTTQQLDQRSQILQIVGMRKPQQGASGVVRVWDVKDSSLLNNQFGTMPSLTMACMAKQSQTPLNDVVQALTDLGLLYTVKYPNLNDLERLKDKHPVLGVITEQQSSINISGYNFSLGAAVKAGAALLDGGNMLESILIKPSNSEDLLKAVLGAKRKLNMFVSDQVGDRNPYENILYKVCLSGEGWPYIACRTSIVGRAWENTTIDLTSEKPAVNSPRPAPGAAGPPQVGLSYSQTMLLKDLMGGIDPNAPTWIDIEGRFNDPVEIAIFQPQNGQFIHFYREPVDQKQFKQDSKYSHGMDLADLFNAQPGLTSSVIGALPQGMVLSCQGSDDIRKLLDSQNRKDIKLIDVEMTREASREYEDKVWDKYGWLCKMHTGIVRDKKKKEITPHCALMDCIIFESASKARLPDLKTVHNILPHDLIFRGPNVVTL
Potency means the concentration at half of the fitted maximal effect.

| SMILES | Potency [1] | Potency [2] | Potency [3] | Potency [4] |
| --- | --- | --- | --- | --- |
| O=c1c(O)c(-c2ccccc2O)oc2cc(O)cc(O)c12 | inactive | inactive | inactive | inactive |
| C[C@@H]1CCN(C(=O)CC#N)C[C@H]1N(C)c1ncnc2[nH]ccc12 | inactive | inactive | inactive | inactive |
| CO[C@H]1C=CO[C@@]2(C)Oc3c(C)c(O)c4c(O)c(c(C=NN5CCN(C)CC5)c(O)c4c3C2=O)NC(=O)C(C)=CC=C[C@H](C)[C@H](O)[C@@H](C)[C@@H](O)[C@@H](C)[C@H](OC(C)=O)[C@H]1C | inactive | inactive | inactive | inactive |
| Nc1nc(Cl)nc2c1ncn2[C@@H]1O[C@H](CO)C(O)[C@H]1O (stereo not given in full) | inactive | inactive | inactive | inactive |
| O=c1cc(CCc2ccccc2)oc2cccc(O)c12 | inactive | inactive | inactive | inactive |
| COc1cc(C(=O)O[C@H]2C/C(C)=C/CC/C(C)=C/[C@@H](O)C2C(C)C)ccc1O (stereo not given in full) | inactive | inactive | inactive | inactive |
| CCN1CCN(C(=O)N[C@H](C(=O)N[C@@H]2C(=O)N3C(C(=O)O)=C(CSc4nnnn4C)CS[C@@H]23)c2ccc(O)cc2)C(=O)C1=O | inactive | inactive | inactive | inactive |
| COC(=O)C1=CO[C@@H](C)[C@@H]2CN3CCc4c([nH]c5ccccc45)[C@@H]3C[C@H]12 | inactive | inactive | inactive | inactive |
| Nc1nc(N)c2[nH]cnc2n1 | inactive | inactive | inactive | inactive |
| COc1ccc(C(=O)OC2C[C@H]3CC[C@@H](C2)N3O)cc1OC (stereo not given in full) | inactive | inactive | inactive | inactive |
| COc1cc(N2CCN(C)CC2)ccc1Nc1nc(N)c(C(=O)c2c(Cl)cccc2Cl)s1 | inactive | inactive | inactive | inactive |
| CC(C)CNC(=O)/C=C/C=C/CCCCCC/C=C/c1ccc2c(c1)OCO2 | inactive | inactive | inactive | inactive |
| C=C(C)C(COc1c2occc2cc2ccc(=O)oc12)OC(C)(C)C(O)COc1c2occc2cc2ccc(=O)oc12 (stereo not given) | inactive | inactive | inactive | inactive |
| O=P(O)(O)OC[C@H]1O[C@](O)(COP(=O)(O)O)[C@@H](O)[C@@H]1O | inactive | inactive | inactive | inactive |
| Cc1ccc([N+](=O)[O-])cc1S(=O)(=O)N(C)N=Cc1cnc2ccc(Br)cn12 | 0.0217 µM (active) | 0.0243 µM (active) | 0.0611 µM (active) | 0.217 µM (active) |
| c1ccc(-c2ccncc2)cc1 | inactive | inactive | inactive | inactive |
| CCCCCCCCCCCCCCCC(=O)NCCc1c[nH]c2ccccc12 | inactive | inactive | inactive | inactive |
| Cn1cnc2c(ncn2[C@@H]2O[C@H](CO)[C@@H](O)[C@H]2O)c1=N | inactive | inactive | inactive | inactive |
| C=C[C@@H](C1=CC(=O)C(OC)=C(OC)C1=O)c1ccccc1 | inactive | inactive | inactive | inactive |
| COc1ccc(C2Sc3ccccc3N(CCN(C)C)C(=O)C2OC(C)=O)cc1 (stereo not given) | inactive | inactive | inactive | inactive |

| SMILES | Potency [1] | Potency [2] | Potency [3] | Potency [4] |
| --- | --- | --- | --- | --- |
| CC(C)c1cc(C(=O)N2Cc3ccc(CN4CCN(C)CC4)cc3C2)c(O)cc1O | 0.968 µM (active) | 0.544 µM (active) | 0.685 µM (active) | 0.485 µM (active) |
| CC1=CC(=O)OC2CC3OC4C[C@@H](C)C5OC6CC7O[C@]8(C)C/C=C\C9OC%10CC%11OC(CC(C)CO)CC(O)[C@]%11(C)OC%10CC9OC8C[C@]7(C)O[C@]6(C)CCC5OC4C[C@]3(C)OC12 (stereo not given in full) | inactive | inactive | inactive | inactive |
| CCCCCCCCO[C@@H]1O[C@H](CO)[C@@H](O)[C@H](O)[C@H]1O | inactive | inactive | inactive | inactive |
| O=C(O)Cn1ccnc1 | inactive | inactive | inactive | inactive |
| CC1CC[C@@]2(OC1)O[C@H]1CC3[C@@H]4C[C@@H](O)[C@@]5(O)C[C@@H](O)[C@H](O)C[C@]5(C)[C@H]4CC[C@]3(C)[C@H]1[C@@H]2C (stereo not given in full) | inactive | inactive | inactive | inactive |
| OC[C@H]1O[C@@H]2O[C@H]3[C@H](O)[C@@H](O)[C@@H](O[C@H]4[C@H](O)[C@@H](O)[C@@H](O[C@H]5[C@H](O)[C@@H](O)[C@@H](O[C@H]6[C@H](O)[C@@H](O)[C@@H](O[C@H]7[C@H](O)[C@@H](O)[C@@H](O[C@H]8[C@H](O)[C@@H](O)[C@@H](O[C@H]9[C@H](O)[C@@H](O)[C@@H](O[C@H]1[C@H](O)[C@H]2O)O[C@@H]9CO)O[C@@H]8CO)O[C@@H]7CO)O[C@@H]6CO)O[C@@H]5CO)O[C@@H]4CO)O[C@@H]3CO | inactive | inactive | inactive | inactive |
| O=C(O)CC(=O)Nc1ccccc1C(=O)O | inactive | inactive | inactive | inactive |
| COc1ccc(-c2oc3ccccc3c(=O)c2O)cc1 | inactive | inactive | inactive | inactive |
| CN=CNc1ccc(C)cc1C | inactive | inactive | inactive | inactive |
| COC(=O)C1=CO[C@@H](OC2OC(CO)C(O)C(O)C2O)[C@@H]2C(CO)=CC[C@H]12 (stereo not given in full) | inactive | inactive | inactive | inactive |
| COc1cc2c(c(OC)c1OC)-c1c(cc3c(c1OC)OCO3)CC(C)C(C)(O)C2OC(=O)c1ccccc1 (stereo not given) | inactive | inactive | inactive | inactive |
| CC[C@H](C)/C=C(C)/C=C/C1=CC2=CC(=O)[C@]3(C)OC(=O)[C@@H](C(C)=O)[C@@H]3C2=CO1 | inactive | inactive | inactive | inactive |
| CC1=C[C@H]2[C@]3(O)C(C=C(CO)C[C@]2(O)C1=O)[C@@H]1C(C)(C)[C@]1(O)[C@H](O)[C@H]3C (stereo not given in full) | inactive | inactive | inactive | inactive |
| CCN1C[C@]2(CO)CC[C@H](OC)[C@@]34C5C[C@H]6[C@H](OC)C5[C@](O)(C[C@H]6OC)[C@@](O)(C(OC)C23)[C@@H]14 (stereo not given in full) | inactive | inactive | inactive | inactive |
| Cc1cc2c(c(CO)c1CCO)C(=O)[C@@H](C)[C@@H]2O | inactive | inactive | inactive | inactive |
| CC1=CC2OC3CC4OC(=O)C=CC=CC(C(C)O)OCC(O)C(C)CC(=O)OCC2(CC1O)C4(C)C31CO1 (stereo not given) | inactive | inactive | inactive | inactive |
| COc1cc(C2C(c3ccccc3)C(c3cc(OC)cc(=O)o3)C2c2ccccc2)oc(=O)c1 (stereo not given) | inactive | inactive | inactive | inactive |
| Cc1cc2c(c(C)c1CCO)C(=O)[C@H](C)C2 | inactive | inactive | inactive | inactive |
| CC(C)NC(=O)NC(C)C | inactive | inactive | inactive | inactive |
| C=C1[C@@H]2C[C@]3(C(CC2=O)[C@]24C5C[C@H]3[C@H]2N(CC)C[C@]5(C)CC[C@@H]4O)[C@@H]1O (stereo not given in full) | inactive | inactive | inactive | inactive |

| SMILES | Potency [1] | Potency [2] | Potency [3] | Potency [4] |
| --- | --- | --- | --- | --- |
| COc1cc(CCc2ccccc2)c(C(=O)O)c(O)c1CC=C(C)C | inactive | inactive | inactive | inactive |
| O=C1C=C(O)c2c(O)cc(O)c(O)c2C1=O | inactive | inactive | inactive | inactive |
| C=CC(C)(CCC=C(C)C)OC(=O)CC (stereo not given) | inactive | inactive | inactive | inactive |
| COC(=O)C1=CO[C@@H](C)[C@@H]2CN3CC[C@@]4(C(=O)Nc5ccccc54)[C@@H]3C[C@H]12 | inactive | inactive | inactive | inactive |
| CCOC(=O)c1c(C)cc(O)cc1O | inactive | inactive | inactive | inactive |
| O=C(NCO)c1cccnc1 | inactive | inactive | inactive | inactive |
| COc1cc2c(cc1OC)C(C(=O)c1ccc(OC)c(OC)c1O)=NCC2 | inactive | inactive | inactive | inactive |
| COC(=O)c1ccc(OC)cc1 | inactive | inactive | inactive | inactive |
| CC1CCC(C(C)[C@H]2CCC3C4CC(=O)C5C[C@@H](O)CC[C@]5(C)C4CC[C@@]32C)=NC1 (stereo not given in full) | inactive | inactive | inactive | inactive |
| CC(=O)c1ccc(-c2cccs2)s1 | inactive | inactive | inactive | inactive |
| CC1(C)[C@H](O[C@H]2O[C@H](C(=O)O)[C@@H](O)[C@H](O)[C@H]2O[C@@H]2O[C@H](C(=O)O)[C@@H](O)[C@H](O)[C@H]2O)CC[C@@]2(C)[C@H]1CC[C@]1(C)[C@H]2C(=O)C=C2[C@H]3C[C@@](C)(C(=O)O)CC[C@]3(C)CC[C@]21C | inactive | inactive | inactive | inactive |
| CC(C)N1[N]C(=C2C=c3cc(O)ccc3=N2)c2c(N)ncnc21 | 2.73 µM (active) | 0.685 µM (active) | 1.09 µM (active) | 0.611 µM (active) |
| CC(C)C1=CC2=CC[C@@H]3[C@](C)(CCC[C@@]3(C)C(=O)O)[C@H]2CC1 | inactive | inactive | inactive | inactive |
| COc1cc2c(c(OC)c1CC=C(C)C)C[C@H](c1ccc(O)cc1O)CO2 | inactive | inactive | inactive | inactive |
| CC(C)(O)[C@H](O)COc1c2occc2cc2ccc(=O)oc12 | inactive | inactive | inactive | inactive |
| COc1c2c(c(CCC(=O)O)c3c1C=CC(C)(C)O3)OC(C)(C)C=C2 | inactive | inactive | inactive | inactive |
| C[C@H](CCC(=O)NCC(=O)O)[C@H]1CC[C@H]2[C@@H]3[C@H](O)C[C@@H]4C[C@H](O)CC[C@]4(C)[C@H]3C[C@H](O)[C@]12C | inactive | inactive | inactive | inactive |
| C[C@@H]1CC(=O)[C@H]2CC(CO)=CCC[C@@H]2[C@@]1(C)CC/C(=C/CO)CO | inactive | inactive | inactive | inactive |
| FC(F)c1nc2ccccc2n1-c1nc(N2CCOCC2)nc(N2CCOCC2)n1 | 8.63 µM (active) | 3.06 µM (active) | 13.7 µM (active) | 19.3 µM (active) |
| CCCCCCCC/C=C/CCCOC(C)=O | inactive | inactive | inactive | inactive |
